# Results published in PubChem BioAssay.
# Active and inactive are the calls of the source.
# Experiments:
# [1] = tested on: PRMT1 (protein arginine N-methyltransferase 1); assay: PRMT1 binders on small-molecule microarrays, primary screen, biochemical, small-molecule microarray, 635 nm fluorescence (AID 1088); settings: small-molecule microarray binding, higher = more signal;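 further: binding of Prmt1 protein to compounds spotted on small-molecule microarray slides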
# [2] = yeast growth modulation, basal conditions, primary screen, YJM789 clinical isolate, OD600, 24 h (AID 1089);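 further: growth of clinical yeast isolate S. cerevisiae YJM 789 seeded 1000 cells per well; test concentration not given here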; settings: S. cerevisiae YJM789 growth, higher = more signal, called active from +8 up or from −8 down
# [3] = fission yeast growth modulation, primary screen, strain 972, OD600, 24 h, no modulator (AID 1090);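 further: basal condition with compound alone and no growth modifier present; test concentration not given here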; settings: S. pombe 972 growth, higher = more signal, called active from +8 up or from −8 down
# [4] = S. cerevisiae growth modulation with rapamycin, primary screen, strain BY4716, OD600, 96 h (AID 1091); settings: higher = more signal, called active from +8 up or from −8 down; further: test concentration not given here
# [5] = target: Torsin-1A-interacting protein 2 (Homo sapiens) (UniProt Q8NFQ8); assay: LULL1 binders on small-molecule microarray, primary screen, cell lysate, human LULL1 lysate, 635/667 nm fluorescence (AID 1092); settings: hLULL1 lysate binding, 635 nm fluorescence, higher = more signal;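 further: probe is lysate of COS7 cells overexpressing human LULL1; score merges per-feature 667 nm fluorescence with signal-to-noise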
# Chain of Torsin-1A-interacting protein 2 (Homo sapiens) (Q8NFQ8 whole entry, looked up): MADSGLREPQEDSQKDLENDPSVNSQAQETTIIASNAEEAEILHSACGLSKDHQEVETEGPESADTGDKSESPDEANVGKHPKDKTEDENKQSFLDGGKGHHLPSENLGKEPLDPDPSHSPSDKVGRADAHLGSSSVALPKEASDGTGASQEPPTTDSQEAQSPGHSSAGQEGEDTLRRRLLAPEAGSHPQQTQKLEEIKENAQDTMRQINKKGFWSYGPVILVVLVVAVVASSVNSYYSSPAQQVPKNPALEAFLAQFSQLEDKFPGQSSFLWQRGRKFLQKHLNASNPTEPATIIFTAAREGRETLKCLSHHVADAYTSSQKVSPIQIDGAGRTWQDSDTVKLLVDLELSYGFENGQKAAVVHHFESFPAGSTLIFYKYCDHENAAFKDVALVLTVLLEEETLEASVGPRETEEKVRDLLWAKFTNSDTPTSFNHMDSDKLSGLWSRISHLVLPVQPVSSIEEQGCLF
# [6] = E. coli growth modulation, two-sided OD650, primary screen, E. coli filamentation project, strain DRC41, 24 h (AID 1093); settings: OD650, 24 h, higher = more signal, called active from +8 up or from −8 down;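 further: MC1000 strain lacking acrAB efflux and sulA so SOS filamentation is blocked; test concentration not given here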
# [7] = small-molecule microarray binders of probe aLefty2, primary screen, biochemical, biotinylated probe, 635/667 nm fluorescence (AID 1094); settings: higher = more signal;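 further: score merges spot fluorescence near 667 nm with spot signal-to-noise ratio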
# [8] = tested on: Noggin (protein binding on small-molecule microarray); assay: Noggin binders on small-molecule microarray, primary screen, biochemical, 635/667 nm fluorescence (AID 1095); settings: 635 nm fluorescence, higher = more signal;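 further: score merges 667 nm feature fluorescence with signal to noise over triplicate slides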
# [9] = target: Neurogenic locus notch homolog protein 3 (Homo sapiens) (UniProt Q9UM47); assay: NOTCH3 binders on small-molecule microarray, primary screen, biochemical, 635/667 nm fluorescence (AID 1096); settings: NOTCH3 binding, 635 nm fluorescence, higher = more signal
# Chain of Neurogenic locus notch homolog protein 3 (Homo sapiens) (Q9UM47 whole entry, looked up): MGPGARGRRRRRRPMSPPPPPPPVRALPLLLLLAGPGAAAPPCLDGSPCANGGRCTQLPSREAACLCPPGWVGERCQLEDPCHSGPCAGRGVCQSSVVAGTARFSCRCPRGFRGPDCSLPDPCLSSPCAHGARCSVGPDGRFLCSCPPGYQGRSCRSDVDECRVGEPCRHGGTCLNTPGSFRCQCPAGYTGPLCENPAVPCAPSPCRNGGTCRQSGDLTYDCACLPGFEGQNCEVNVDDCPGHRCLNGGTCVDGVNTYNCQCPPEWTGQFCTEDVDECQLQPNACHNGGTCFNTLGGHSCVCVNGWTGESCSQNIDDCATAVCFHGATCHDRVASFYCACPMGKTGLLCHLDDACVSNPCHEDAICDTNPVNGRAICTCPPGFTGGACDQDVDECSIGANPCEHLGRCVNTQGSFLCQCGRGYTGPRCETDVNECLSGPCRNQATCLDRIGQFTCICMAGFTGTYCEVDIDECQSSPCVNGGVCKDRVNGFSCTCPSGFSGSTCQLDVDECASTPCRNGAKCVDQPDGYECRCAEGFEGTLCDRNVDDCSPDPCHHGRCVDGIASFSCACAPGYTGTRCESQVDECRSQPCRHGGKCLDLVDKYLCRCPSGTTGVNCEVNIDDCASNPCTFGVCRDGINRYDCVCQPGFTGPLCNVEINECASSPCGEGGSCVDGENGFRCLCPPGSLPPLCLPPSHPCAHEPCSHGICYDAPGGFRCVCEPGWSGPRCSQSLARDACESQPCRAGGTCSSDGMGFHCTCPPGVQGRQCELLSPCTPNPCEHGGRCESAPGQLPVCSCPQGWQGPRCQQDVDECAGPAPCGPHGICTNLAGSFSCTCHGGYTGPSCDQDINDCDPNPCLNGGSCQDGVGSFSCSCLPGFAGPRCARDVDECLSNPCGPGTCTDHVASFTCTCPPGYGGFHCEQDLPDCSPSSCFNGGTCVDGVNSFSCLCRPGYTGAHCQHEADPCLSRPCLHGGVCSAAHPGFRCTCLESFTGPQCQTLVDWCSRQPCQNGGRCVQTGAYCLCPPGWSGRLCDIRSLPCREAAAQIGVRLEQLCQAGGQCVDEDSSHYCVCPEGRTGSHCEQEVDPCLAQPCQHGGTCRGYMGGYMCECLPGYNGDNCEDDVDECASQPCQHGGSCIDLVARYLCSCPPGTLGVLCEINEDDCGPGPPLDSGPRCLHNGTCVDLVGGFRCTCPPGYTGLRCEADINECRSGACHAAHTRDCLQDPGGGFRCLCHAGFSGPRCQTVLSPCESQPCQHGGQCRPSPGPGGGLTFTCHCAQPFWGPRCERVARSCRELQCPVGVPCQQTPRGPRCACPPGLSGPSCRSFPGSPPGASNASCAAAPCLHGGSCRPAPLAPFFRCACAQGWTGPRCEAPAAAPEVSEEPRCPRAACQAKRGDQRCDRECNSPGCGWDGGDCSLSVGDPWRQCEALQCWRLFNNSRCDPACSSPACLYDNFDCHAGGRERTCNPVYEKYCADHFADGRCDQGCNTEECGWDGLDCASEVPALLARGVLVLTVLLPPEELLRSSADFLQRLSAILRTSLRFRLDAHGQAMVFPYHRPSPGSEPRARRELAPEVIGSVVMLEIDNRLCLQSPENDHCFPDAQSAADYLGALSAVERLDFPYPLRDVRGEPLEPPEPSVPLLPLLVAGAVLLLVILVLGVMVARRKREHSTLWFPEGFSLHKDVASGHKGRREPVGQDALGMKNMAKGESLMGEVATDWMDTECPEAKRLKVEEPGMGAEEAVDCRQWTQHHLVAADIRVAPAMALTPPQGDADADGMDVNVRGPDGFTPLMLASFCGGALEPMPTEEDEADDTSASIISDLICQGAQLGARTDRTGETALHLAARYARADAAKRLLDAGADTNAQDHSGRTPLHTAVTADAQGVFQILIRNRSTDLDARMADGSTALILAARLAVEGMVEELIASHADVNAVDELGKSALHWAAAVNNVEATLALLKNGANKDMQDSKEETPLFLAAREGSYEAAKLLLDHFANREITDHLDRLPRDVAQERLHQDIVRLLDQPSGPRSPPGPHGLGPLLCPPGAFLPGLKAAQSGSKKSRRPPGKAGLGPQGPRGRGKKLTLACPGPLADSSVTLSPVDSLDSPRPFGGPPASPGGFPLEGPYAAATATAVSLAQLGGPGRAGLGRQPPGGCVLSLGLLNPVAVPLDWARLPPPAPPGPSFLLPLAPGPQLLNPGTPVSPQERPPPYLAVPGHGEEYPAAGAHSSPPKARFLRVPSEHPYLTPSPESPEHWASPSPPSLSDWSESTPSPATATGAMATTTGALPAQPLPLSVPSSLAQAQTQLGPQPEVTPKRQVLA
# [10] = small-molecule microarray binders of probe aEGFR, primary screen, biochemical, biotinylated probe, 635/667 nm fluorescence (AID 1097); settings: higher = more signal;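 further: probe is a biotinylated anti-EGFR antibody binding compounds printed on slides; score combines fluorescence near 667 nm and signal to noise of each spot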
# [11] = tested on: Plasmodium falciparum Sir2 (PF13_0152, Sir2A); assay: pfSir2 binders on small-molecule microarrays, primary screen, biochemical, small-molecule microarray, 635 nm fluorescence (AID 1098); settings: small-molecule microarray binding, fluorescence 635 nm; higher = more signal;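 further: score merges spot fluorescence intensity with its signal-to-noise ratio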
# [12] = small-molecule microarray binders of probe aDKK1, primary screen, biochemical, biotinylated probe, 635/667 nm fluorescence (AID 1099); settings: higher = more signal;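 further: score merges 667nm spot fluorescence with signal to noise across triplicate slides; reference of the scale not given here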
# [13] = small-molecule microarray binders of probe aCHRDL2, primary screen, biochemical, biotinylated probe, 635/667 nm fluorescence (AID 1100); settings: higher = more signal
# [14] = splicing luciferase reporter signal modulators, primary screen, spliceosome inhibition project, cell-based, HEK293, splice +/- reporter (AID 1101); settings: luminescence, 24 h, higher = more signal, called active from +8 up or from −8 down;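 further: HEK293 cells carrying a splicing-competent luciferase reporter gene; test concentration not given here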
# [15] = target: Fibroblast growth factor 10 (Homo sapiens) (UniProt O15520); assay: FGF10 binders on small-molecule microarrays, primary screen, biochemical, small-molecule microarray, 635 nm fluorescence (AID 1102); settings: FGF10 binding, fluorescence 635 nm, higher = more signal
# Chain of Fibroblast growth factor 10 (Homo sapiens) (O15520 whole entry, looked up): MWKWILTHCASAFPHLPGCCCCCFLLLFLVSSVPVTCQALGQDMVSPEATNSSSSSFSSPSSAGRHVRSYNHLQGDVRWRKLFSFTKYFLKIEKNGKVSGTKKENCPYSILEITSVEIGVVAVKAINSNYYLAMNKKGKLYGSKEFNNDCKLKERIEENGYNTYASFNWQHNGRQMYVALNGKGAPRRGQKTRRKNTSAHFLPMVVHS
# [16] = tested on: glycogen synthase kinase-3 (GSK3A per assay name; protocol says GSK3B); assay: GSK3 binders on small-molecule microarrays, primary screen, biochemical, small-molecule microarray, 635 nm fluorescence, GSK3A (AID 1103); settings: small-molecule microarray binding, fluorescence 635 nm; higher = more signal; further: the record names both GSK3A and GSK3B
# [17] = target: Epidermal growth factor receptor (Homo sapiens) (UniProt P00533); assay: EGFR binders on small-molecule microarrays, primary screen, biochemical, small-molecule microarray, 635 nm fluorescence (AID 1104); settings: EGFR binding, higher = more signal;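 further: score merges 667 nm emission intensity with spot signal to noise over triplicate slides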
# Chain of Epidermal growth factor receptor (Homo sapiens) (P00533 whole entry, looked up): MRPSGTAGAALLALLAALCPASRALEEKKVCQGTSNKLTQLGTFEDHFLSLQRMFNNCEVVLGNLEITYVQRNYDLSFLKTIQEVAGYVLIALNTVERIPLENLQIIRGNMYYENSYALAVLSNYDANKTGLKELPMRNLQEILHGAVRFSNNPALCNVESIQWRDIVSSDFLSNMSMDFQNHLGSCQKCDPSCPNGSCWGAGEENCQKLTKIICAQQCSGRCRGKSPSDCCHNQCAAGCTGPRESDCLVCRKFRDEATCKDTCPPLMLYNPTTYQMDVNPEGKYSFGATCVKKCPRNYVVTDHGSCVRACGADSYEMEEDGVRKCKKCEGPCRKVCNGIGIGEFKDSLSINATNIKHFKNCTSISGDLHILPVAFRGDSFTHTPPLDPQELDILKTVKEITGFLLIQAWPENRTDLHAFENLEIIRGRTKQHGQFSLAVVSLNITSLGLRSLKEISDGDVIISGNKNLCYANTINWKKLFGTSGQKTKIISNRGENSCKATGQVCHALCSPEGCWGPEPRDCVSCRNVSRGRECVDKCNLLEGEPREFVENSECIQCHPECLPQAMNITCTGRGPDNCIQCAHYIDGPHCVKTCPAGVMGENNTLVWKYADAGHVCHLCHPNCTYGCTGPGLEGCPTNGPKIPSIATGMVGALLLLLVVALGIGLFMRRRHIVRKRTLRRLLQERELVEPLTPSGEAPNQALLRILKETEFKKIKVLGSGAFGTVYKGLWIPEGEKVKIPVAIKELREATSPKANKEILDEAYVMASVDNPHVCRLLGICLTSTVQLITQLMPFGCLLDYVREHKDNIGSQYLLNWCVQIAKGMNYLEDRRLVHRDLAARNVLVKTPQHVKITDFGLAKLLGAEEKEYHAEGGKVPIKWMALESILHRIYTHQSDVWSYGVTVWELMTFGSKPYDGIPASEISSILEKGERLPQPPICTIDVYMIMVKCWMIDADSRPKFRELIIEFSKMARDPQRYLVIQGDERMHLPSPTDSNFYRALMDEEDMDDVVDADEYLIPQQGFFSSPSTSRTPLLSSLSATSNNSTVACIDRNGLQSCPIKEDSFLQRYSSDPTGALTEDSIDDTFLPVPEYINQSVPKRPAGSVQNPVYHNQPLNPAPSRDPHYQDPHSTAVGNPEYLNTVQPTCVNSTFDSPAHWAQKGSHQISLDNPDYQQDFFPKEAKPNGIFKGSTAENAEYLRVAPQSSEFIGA
# [18] = target: Follistatin-related protein 3 (Homo sapiens) (UniProt O95633); assay: FSTL3 binders on small-molecule microarrays, primary screen, biochemical, small-molecule microarray, 635 nm fluorescence (AID 1105); settings: FSTL3 binding, higher = more signal;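 further: score merges emission near 667 nm and signal to noise per printed spot across three slides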
# Chain of Follistatin-related protein 3 (Homo sapiens) (O95633 whole entry, looked up): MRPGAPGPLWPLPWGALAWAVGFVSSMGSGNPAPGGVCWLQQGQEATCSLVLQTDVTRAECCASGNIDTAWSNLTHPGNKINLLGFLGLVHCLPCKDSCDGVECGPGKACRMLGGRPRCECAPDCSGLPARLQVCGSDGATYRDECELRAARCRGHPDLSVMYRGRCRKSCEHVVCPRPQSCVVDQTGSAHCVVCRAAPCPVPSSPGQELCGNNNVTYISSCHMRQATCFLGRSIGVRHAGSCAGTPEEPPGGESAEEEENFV
# [19] = target: Dickkopf-related protein 1 (Homo sapiens) (UniProt O94907); assay: DKK1 binders on small-molecule microarrays, primary screen, biochemical, small-molecule microarray, 635 nm fluorescence scan (AID 1106); settings: DKK1 binding, higher = more signal;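 further: score merges emission near 667 nm with signal to noise over three replicate slides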
# Chain of Dickkopf-related protein 1 (Homo sapiens) (O94907 whole entry, looked up): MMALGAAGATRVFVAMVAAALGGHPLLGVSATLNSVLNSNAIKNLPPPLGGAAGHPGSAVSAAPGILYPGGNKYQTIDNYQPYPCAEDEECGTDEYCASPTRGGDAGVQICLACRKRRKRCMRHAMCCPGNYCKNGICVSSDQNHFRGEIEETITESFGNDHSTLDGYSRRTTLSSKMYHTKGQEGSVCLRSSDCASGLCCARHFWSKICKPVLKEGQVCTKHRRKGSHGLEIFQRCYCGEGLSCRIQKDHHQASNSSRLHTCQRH
# [20] = tested on: Inhibin beta A chain (activin A); assay: INHBA (activin A) binders on microarrays, primary screen, biochemical, small-molecule microarray, 635 nm fluorescence scan (AID 1107); settings: small-molecule microarray binding, higher = more signal;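 further: mouse activin A protein probed at 4.33 µg/mL on printed slides; score merges bound-protein fluorescence near 667 nm with spot signal-to-noise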
compound,measurement,setting,value
COC(=O)[C@@]1(Cc2ccc(F)cc2)[C@H]2c3cc(C(=O)N4CCCC4)n(Cc4cc(F)cc5c4OCOC5)c3C[C@H]2CN1C(=O)c1ccccc1,composite z-score,[1],0.272
same,z-score,[2],0.494 (inactive)
same,z-score,[3],1.57 (inactive)
same,z-score,[4],3.33 (inactive)
same,composite z-score,[5],0.423
same,z-score,[6],-0.0269 (inactive)
same,composite z-score,[7],0.299
same,composite z-score,[8],0.739
same,composite z-score,[9],1.12
same,composite z-score,[10],0.36
same,composite z-score,[11],0.672
same,composite z-score,[12],1.14
same,composite z-score,[13],1.06
same,z-score,[14],-0.844 (inactive)
same,composite z-score,[15],0.762
same,composite z-score,[16],-0.0785
same,composite z-score,[17],0.0228
same,composite z-score,[18],1.3
same,composite z-score,[19],-0.334
same,composite z-score,[20],0.888
CCOC(=O)C1=CC[C@@H](c2ccccc2)N(S(=O)(=O)c2ccc(C)cc2)[C@H]1c1ccccc1I,composite z-score,[1],0.98
same,z-score,[2],-0.323 (inactive)
same,z-score,[3],0.666 (inactive)
same,z-score,[4],0.607 (inactive)
same,composite z-score,[5],2.63
same,z-score,[6],-0.162 (inactive)
same,composite z-score,[7],0.52
same,composite z-score,[8],0.22
same,composite z-score,[9],1.06
same,composite z-score,[10],0.0321
same,composite z-score,[11],0.88
same,composite z-score,[12],0.655
same,composite z-score,[13],1.13
same,z-score,[14],-0.0553 (inactive)
same,composite z-score,[15],0.619
same,composite z-score,[16],0.698
same,composite z-score,[17],0.467
same,composite z-score,[18],0.806
same,composite z-score,[19],0.254
same,composite z-score,[20],0.471
Cc1ccc(S[C@]2(C(=O)NCCCN(C)C)CC(=O)N(C3Cc4ccccc4C3)[C@@H]2c2ccc(CO)cc2I)cc1,composite z-score,[1],0.961
same,z-score,[2],-0.471 (inactive)
same,z-score,[3],-2.87 (inactive)
same,z-score,[4],1.32 (inactive)
same,composite z-score,[5],1.14
same,z-score,[6],-0.42 (inactive)
same,composite z-score,[7],-0.035
same,composite z-score,[8],-0.978
same,composite z-score,[9],-0.105
same,composite z-score,[10],-0.0828
same,composite z-score,[11],1.58
same,composite z-score,[12],0.182
same,composite z-score,[13],0.932
same,z-score,[14],-1.53 (inactive)
same,composite z-score,[15],-0.795
same,composite z-score,[16],-0.719
same,composite z-score,[17],-0.487
same,composite z-score,[18],-0.335
same,composite z-score,[19],-0.976
same,composite z-score,[20],0.794
Cc1ccccc1C(O)C1C=CC2C(=O)N(c3ccccc3)C(=O)C2N1Nc1ccccc1 (stereo not given),composite z-score,[1],1.53
same,z-score,[2],0.555 (inactive)
same,z-score,[3],0.828 (inactive)
same,z-score,[4],0.0369 (inactive)
same,composite z-score,[5],3.42
same,z-score,[6],-0.555 (inactive)
same,composite z-score,[7],0.307
same,composite z-score,[8],0.219
same,composite z-score,[9],1.03
same,composite z-score,[10],0.183
same,composite z-score,[11],1.37
same,composite z-score,[12],1.01
same,composite z-score,[13],1.25
same,z-score,[14],-0.00177 (inactive)
same,composite z-score,[15],0.96
same,composite z-score,[16],0.65
same,composite z-score,[17],0.0981
same,composite z-score,[18],1.17
same,composite z-score,[19],0.0843
same,composite z-score,[20],1.45
CC1CC/C=C\[C@H]2OC34C=CCN(c5ccc6ccccc6c5)C(=O)[C@H]3N(C(C)CO)C(=O)[C@@H]4C2C(=O)O1 (stereo not given in full),composite z-score,[1],0.541
same,z-score,[2],0.612 (inactive)
same,z-score,[3],-0.197 (inactive)
same,z-score,[4],0.407 (inactive)
same,composite z-score,[5],-0.172
same,z-score,[6],-0.312 (inactive)
same,composite z-score,[7],-0.244
same,composite z-score,[8],-1.1
same,composite z-score,[9],-0.0196
same,composite z-score,[10],-0.252
same,composite z-score,[11],1.38
same,composite z-score,[12],-0.087
same,composite z-score,[13],0.404
same,z-score,[14],0.0493 (inactive)
same,composite z-score,[15],-0.83
same,composite z-score,[16],-1.36
same,composite z-score,[17],-0.975
same,composite z-score,[18],-1.04
same,composite z-score,[19],-0.591
same,composite z-score,[20],0.265
